# Laboratory results: the supplement of paper PMC9135407
# Several values for one entry are separate records, joined by “and”; a condition that tells them apart may be missing. Equal entries are not always repeated. Structures can show the parent of a compound that is named as a salt. Among all 5,800 compounds or so, about 620 (11%) showed activity. Many of the other results were omitted from the sample, so actives are more common in it than they were. A number with no mark means an inactive call.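 The calls were made as follows: active = score above a cut-off or among the top three wells of a plate; in these data no inactive exceeds 0.85.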
# System: primary human hepatic stellate cells (donor 1)
# Assay: scaled lipid accumulation score (0 = DMSO-like, 1 = nortriptyline-like); higher = stronger HSC inactivation (lipid re-accumulation), active = hit call of the paper
# Details: 48 h
# [1] = library stock concentration: 1 mM
# [2] = library stock concentration: 80 uM
# [3] = library stock concentration: 400 uM
# [4] = library stock concentration: 2 mM
# [5] = library stock concentration: 3.33 mM
# [6] = library stock concentration: 10 mM
structure (smiles),measurement,setting,value
CC(C)CC[C@@H](O)[C@@H](C)[C@H]1CC[C@H]2[C@@H]3CC=C4C[C@@H](O)CC[C@]4(C)[C@H]3CC[C@]12C [22(R)-hydroxy Cholesterol],scaled lipid accumulation score,[1],0.045
O=C1C[C@@H]2[C@@H](/C=C/[C@@H](O)COc3cccc(C(F)(F)F)c3)[C@H](O)C[C@@H]2O1 [Fluprostenol Lactone Diol],scaled lipid accumulation score,[1],0.003
CC1=C(C(=O)Nc2cc3cn[nH]c3cc2F)C(c2ccc(C(F)(F)F)cc2)CC(=O)N1 (centres undefined),scaled lipid accumulation score,[2],0.022
same,scaled lipid accumulation score,[3],≤ 0 and ≤ -0.005
same,scaled lipid accumulation score,[4],0.014 and ≤ -0.005
same,scaled lipid accumulation score,[5],≤ 0
same,scaled lipid accumulation score,[6],≤ 0 and 0.096 and 0.308
"C/C=C1\NC(=O)[C@H]2CSSCC/C=C/[C@H](CC(=O)N[C@H](C(C)C)C(=O)N2)OC(=O)[C@H](C(C)C)NC1=O [Romidepsin (FK228, Depsipeptide)]",scaled lipid accumulation score,[5],0.521
same,scaled lipid accumulation score,[6],0.472
C=CC(=O)N1CCc2ccc(-n3c(=O)ccc4cnc5ccc(-c6cnn(C)c6)cc5c43)cc21,scaled lipid accumulation score,[6],1.19 (active)
C=CC(=O)Nc1cc(-n2c(=O)ccc3cnc4ccc(-c5ccc(NS(C)(=O)=O)cc5)cc4c32)ccc1C,scaled lipid accumulation score,[2],≤ -0.001
same,scaled lipid accumulation score,[3],≤ -0.001
same,scaled lipid accumulation score,[4],0.003
same,scaled lipid accumulation score,[6],0.06
C=CC(=O)Nc1cc(-n2c(=O)ccc3cnc4ccc(-c5cn[nH]c5)cc4c32)ccc1C,scaled lipid accumulation score,[2],≤ 0
same,scaled lipid accumulation score,[3],≤ 0
same,scaled lipid accumulation score,[4],0.082
same,scaled lipid accumulation score,[6],0.662
CCCCC(CC)CN=C(N)N=C(N)NCCCCCCNC(N)=NC(N)=NCC(CC)CCCC (centres undefined) [Alexidine hydrochloride],scaled lipid accumulation score,[6],≤ -0.027
CCCCCC1OC(O)CC1SC[C@H](NC(C)=O)C(=O)O (some centres undefined) [4-hydroxy Nonenal Mercapturic Acid],scaled lipid accumulation score,[1],≤ 0
Nc1c(CC(=O)O)cccc1C(=O)c1ccccc1 [Amfenac Sodium Monohydrate],scaled lipid accumulation score,[5],≤ 0
same,scaled lipid accumulation score,[6],0.019
NC1(Cc2ccc(Cl)cc2)CCN(c2ncnc3[nH]ccc23)CC1 [listing 1 of 2 here],scaled lipid accumulation score,[5],0.47
NC1(Cc2ccc(Cl)cc2)CCN(c2ncnc3[nH]ccc23)CC1 [listing 2 of 2 here],scaled lipid accumulation score,[6],1.09 (active)
NC1(C(=O)N[C@@H](CCO)c2ccc(Cl)cc2)CCN(c2ncnc3[nH]ccc23)CC1,scaled lipid accumulation score,[2],0.053
same,scaled lipid accumulation score,[3],0.049
same,scaled lipid accumulation score,[4],0.038
same,scaled lipid accumulation score,[5],≤ -0.009
same,scaled lipid accumulation score,[6],≤ 0 and 0.178
"OCCNCCCOc1cccc(Cl)c1Cl [2,3-DCPE (hydrochloride)]",scaled lipid accumulation score,[1],0.049
O=C(c1cccs1)c1ccc(OCCCO)c(Cl)c1Cl [homo-Tienilic Alcohol],scaled lipid accumulation score,[1],0.02
"Cl.OCCNCCCOc1cccc(Cl)c1Cl [2,3-DCPE hydrochloride]",scaled lipid accumulation score,[6],1.14 (active)
O=Cc1cccc2[nH]ccc12 [4-formyl Indole],scaled lipid accumulation score,[1],≤ 0
CC(C)(C)Cn1c(N)nc2ccc(-c3[nH]c(C(C)(C)C)nc3-c3ccc(F)cc3)nc21 [Ralimetinib],scaled lipid accumulation score,[2],0.033
same,scaled lipid accumulation score,[3],0.086
same,scaled lipid accumulation score,[4],0.076
same,scaled lipid accumulation score,[6],0.481
CC(C)(C)Cn1c(N)nc2ccc(-c3[nH]c(C(C)(C)C)nc3-c3ccc(F)cc3)nc21,scaled lipid accumulation score,[5],0.034
same,scaled lipid accumulation score,[6],0.268
O=C(O)CCC/C=C\C[C@H]1[C@@H](O)CC(=O)[C@@H]1/C=C/[C@@H](O)COc1cccc(C(F)(F)F)c1 [11-keto Fluprostenol],scaled lipid accumulation score,[1],≤ 0
CN(C)C/C=C(/c1ccc(Br)cc1)c1cccnc1 [Zimelidine dihydrochloride monohydrate],scaled lipid accumulation score,,0.454
CN(C)C/C=C(/c1ccc(Br)cc1)c1cccnc1 [Zimelidine dihydrochloride],scaled lipid accumulation score,library stock concentration: 5.1 mM,0.434
same,scaled lipid accumulation score,[6],0.178
CCN(CC)C(=O)c1cccnc1,scaled lipid accumulation score,[6],0.073
CN(C)C/C=C(/c1ccc(Br)cc1)c1cccnc1.Cl.Cl [Zimelidine dihydrochloride],scaled lipid accumulation score,[6],0.893 (active)
CS(=O)(=O)Nc1ccc([N+](=O)[O-])cc1Oc1ccccc1 [Nimesulide],scaled lipid accumulation score,,0.061
same,scaled lipid accumulation score,[1],≤ 0
same,scaled lipid accumulation score,[5],≤ 0
same,scaled lipid accumulation score,library stock concentration: 16.2 mM,0.012
CC(=O)OCOC(c1ccc2ccccc2c1)P(=O)(OCOC(C)=O)OCOC(C)=O (centres undefined),scaled lipid accumulation score,library stock concentration: 11 mM,0.031
CC(=O)OCOC(c1cc([N+](=O)[O-])ccc1Oc1ccc(Br)cc1)P(=O)(OCOC(C)=O)OCOC(C)=O (centres undefined),scaled lipid accumulation score,library stock concentration: 8.1 mM,0.887 (active)
Cn1cc(C(F)(F)F)nc1-c1ccc(OCC(O)CNCCOc2ccc(O)c(C(N)=O)c2)cc1 (centres undefined),scaled lipid accumulation score,[6],0.731
COc1cc2ncnc(Nc3cc(Br)c(O)c(Br)c3)c2cc1OC,scaled lipid accumulation score,[2],≤ 0
same,scaled lipid accumulation score,[3],≤ 0
same,scaled lipid accumulation score,[4],≤ 0
same,scaled lipid accumulation score,[6],0.04
COc1cc2ncnc(Sc3nnc(C)s3)c2cc1OC [listing 1 of 2 here],scaled lipid accumulation score,[6],0.919 (active)
COc1cc2ncnc(Sc3nnc(C)s3)c2cc1OC [listing 2 of 2 here],scaled lipid accumulation score,[5],≤ -0.009
C=CC(=O)Nc1cc(NC(=O)c2ccc(C)c(NC(=O)c3ccno3)c2)cc(C(F)(F)F)c1,scaled lipid accumulation score,[2],≤ 0
same,scaled lipid accumulation score,[3],≤ 0
same,scaled lipid accumulation score,[4],≤ 0
same,scaled lipid accumulation score,[6],0.311
Nc1ccc(-c2cccc3c(=O)cc(N4CCOCC4)oc23)cc1,scaled lipid accumulation score,[6],≤ -0.001
Nc1ncnc2nc(-c3ccc(N4CCOCC4)nc3)cc(-c3cccc(Br)c3)c12 [ABT 702 dihydrochloride],scaled lipid accumulation score,[6],0.275
Nc1ncnc2nc(-c3ccc(N4CCOCC4)nc3)cc(-c3cccc(Br)c3)c12 [listing 1 of 2 here],scaled lipid accumulation score,[2],≤ -0.001
same,scaled lipid accumulation score,[3],0.008
same,scaled lipid accumulation score,[4],≤ -0.001
Nc1ncnc2nc(-c3ccc(N4CCOCC4)nc3)cc(-c3cccc(Br)c3)c12 [listing 2 of 2 here],scaled lipid accumulation score,[6],0.982 (active)
O=C(CCBr)N1CCN(C(=O)CCBr)CC1 [Pipobroman],scaled lipid accumulation score,[6],≤ -0.027
S=C=Nc1cccc(NC(=S)NCCCCNC(=S)Nc2cccc(N=C=S)c2)c1,scaled lipid accumulation score,[5],0.004
same,scaled lipid accumulation score,[6],0.023
CCNC(=O)c1noc(-c2cc(C(C)C)c(O)cc2O)c1-c1ccc(CN2CCOCC2)cc1 [listing 1 of 2 here],scaled lipid accumulation score,[2],0.702
same,scaled lipid accumulation score,[3],0.802
same,scaled lipid accumulation score,[4],0.808
same,scaled lipid accumulation score,[6],0.831 and 0.776
CCNC(=O)c1noc(-c2cc(Cl)c(O)cc2O)c1-c1ccc(OC)cc1,scaled lipid accumulation score,[5],0.783
same,scaled lipid accumulation score,[6],0.741
CCNC(=O)c1noc(-c2cc(C(C)C)c(O)cc2O)c1-c1ccc(CN2CCOCC2)cc1 [listing 2 of 2 here],scaled lipid accumulation score,[5],0.91 (active)
CN(C1CCc2c(c3ccccc3n2CC(=O)O)C1)S(=O)(=O)c1ccc(F)cc1 (centres undefined),scaled lipid accumulation score,[1],0.083
CN(C)[C@@H]1CCc2[nH]c3ccc(NC(=O)c4ccc(F)cc4)cc3c2C1.Cl,scaled lipid accumulation score,[6],1.37 (active)
CN(C)CC(=O)Nc1ccc2[nH]c(=O)c3ccccc3c2c1,scaled lipid accumulation score,[5],≤ 0 and ≤ -0.009
same,scaled lipid accumulation score,[6],0.59 and 0.025
CCCCCCCCCCCCCCCC(O)C(N)CO (racemic) [DL-Dihydrosphingosine],scaled lipid accumulation score,[1],≤ -0.021
NC(=O)c1cnc(N[C@@H]2CCCC[C@@H]2N)nc1Nc1cccc(-n2nccn2)c1,scaled lipid accumulation score,[2],≤ 0
same,scaled lipid accumulation score,[3],0.015
same,scaled lipid accumulation score,[4],0.218
same,scaled lipid accumulation score,[5],0.214
same,scaled lipid accumulation score,[6],0.215 and 0.449
Cc1cc(O)cc(C)c1Cl [Chloroxylenol],scaled lipid accumulation score,[6],≤ 0
C[C@H]1c2cccc(O)c2C(O)=C2C(=O)[C@]3(O)C(O)=C(C(N)=O)C(=O)[C@@H](N(C)C)[C@@H]3[C@@H](O)[C@@H]21 [Doxycycline Hyclate],scaled lipid accumulation score,[5],≤ 0
same,scaled lipid accumulation score,[6],≤ -0.001
CC(C)OC(=O)CCC/C=C\C[C@@H]1[C@@H](/C=C/[C@@H](O)CCc2ccccc2)[C@H](O)C[C@@H]1O [17-phenyl trinor Prostaglandin F2.alpha. isopropyl ester],scaled lipid accumulation score,[1],≤ 0
CC(C)Nc1ncccn1,scaled lipid accumulation score,[6],≤ 0
C(=C\c1ccccc1)/CN1CCN(C(c2ccccc2)c2ccccc2)CC1 [Cinnarazine],scaled lipid accumulation score,library stock concentration: 5.4 mM,0.328
same,scaled lipid accumulation score,[6],0.423
COc1ccc(-c2cc(C(F)F)nn2-c2ccc(S(N)(=O)=O)cc2)cc1F [Deracoxib],scaled lipid accumulation score,library stock concentration: 5 mM,≤ 0
CCCCC/C=C\C/C=C\C/C=C\CCCCC(=O)OC [.gamma.-Linolenic Acid methyl ester],scaled lipid accumulation score,[1],≤ 0
O=C(O)CCCCCC[C@@H]1[C@@H](CC[C@@H](O)CCc2cccc(C(F)(F)F)c2)[C@H](O)C[C@@H]1O,scaled lipid accumulation score,[1],≤ 0
"CCCCC(C)(C)[C@H](O)/C=C/[C@H]1[C@H](O)CC(=O)[C@@H]1CC(=O)CCCCC(=O)O [16,16-dimethyl-6-keto Prostaglandin E1]",scaled lipid accumulation score,[1],≤ 0
CC[C@]1(O)C[C@H]2CN(CCc3c([nH]c4ccccc34)[C@@](C(=O)OC)(c3cc4c(cc3OC)N(C=O)[C@H]3[C@@](O)(C(=O)OC)[C@H](OC(C)=O)[C@]5(CC)C=CCN6CC[C@]43[C@@H]65)C2)C1.O=S(=O)(O)O [Vincristine sulfate],scaled lipid accumulation score,[6],1.36 (active)
CC[C@]1(O)C[C@@H]2CN(CCc3c([nH]c4ccccc34)[C@@](C(=O)OC)(c3cc4c(cc3OC)N(C=O)[C@H]3[C@@](O)(C(=O)OC)[C@H](OC(C)=O)[C@]5(CC)C=CCN6CC[C@]43[C@@H]65)C2)C1.O=S(=O)(O)O,scaled lipid accumulation score,[6],1.47 (active)
CCC1(O)CC2CN(CCc3c([nH]c4ccccc34)[C@@](C(=O)OC)(c3cc4c(cc3OC)N(C=O)C3[C@]45CCN4CC=C[C@@](CC)([C@@H](OC(C)=O)[C@]3(O)C(=O)OC)[C@H]45)C2)C1.O=S(=O)(O)O (some centres undefined) [Vincristine sulfate],scaled lipid accumulation score,[6],0.897 (active)
CC[C@]1(O)C[C@H]2CN(CCc3c([nH]c4ccccc34)[C@@](C(=O)OC)(c3cc4c(cc3OC)N(C=O)[C@H]3[C@@](O)(C(=O)OC)[C@H](OC(C)=O)[C@]5(CC)C=CCN6CC[C@]43[C@@H]65)C2)C1 [Vincristine],scaled lipid accumulation score,[5],0.004
same,scaled lipid accumulation score,[6],0.512
